From the supplement of paper PMC12645437, “Orthogonal IMiD-Degron Pairs Induce Selective Protein Degradation in Cells” (ACS Chemical Biology, 2025)
Whole data set: some 8,300 sequences, median “log2 fold change of degron read counts, EGFP-low vs EGFP+ sorted cells (limma voom), compound-induced degradation” near -1.1, cut for the highest 2% near 3.2. The full list was thinned out, with the highest values kept by preference.

Molecular target: T1, CRBN, Q96SW2
T1 chain: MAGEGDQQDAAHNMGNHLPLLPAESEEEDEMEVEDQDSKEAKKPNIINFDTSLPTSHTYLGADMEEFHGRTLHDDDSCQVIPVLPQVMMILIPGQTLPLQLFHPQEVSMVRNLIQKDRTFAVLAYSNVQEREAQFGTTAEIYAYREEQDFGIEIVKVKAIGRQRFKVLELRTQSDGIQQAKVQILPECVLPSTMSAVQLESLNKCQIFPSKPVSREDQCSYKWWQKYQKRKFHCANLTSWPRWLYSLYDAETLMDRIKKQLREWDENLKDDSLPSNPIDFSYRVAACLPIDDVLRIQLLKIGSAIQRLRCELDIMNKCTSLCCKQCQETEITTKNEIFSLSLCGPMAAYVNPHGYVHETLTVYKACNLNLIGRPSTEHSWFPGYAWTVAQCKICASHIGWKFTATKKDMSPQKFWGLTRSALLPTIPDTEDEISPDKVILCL
Assay: log2 fold change of degron read counts, EGFP-low vs EGFP+ sorted cells (limma voom), compound-induced degradation; higher = more compound-induced degradation of the degron-EGFP fusion; degrons are variants of IKZF1/3 zinc finger 2; compound dose not given here
Conditions: Jurkat, 18 h
Description: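 Pooled library of 8380 IKZF3 ZF2 degron mutants (positions 146-167 varied within the IKZF3 130-189 degron; only the varied core is printed, flanks not printed) fused to EGFP with IRES-mCherry, lentivirally expressed in Jurkat cells. mCherry+ cells were treated with one IMiD compound for 18 h (dose not stated) and FACS-sorted into EGFP-low and EGFP+ populations. Degron sequences were counted by NGS, and log2FC (EGFP-low vs EGFP+) was estimated by limma voom over 3 biological replicates.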

[1] = compound: compound 19 (5-tert-butyl-thalidomide)
[2] = compound: compound 22 (5-morpholino-thalidomide)
[3] = compound: compound 33 (diphenyl IMiD analogue)
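Also: pooled lentiviral library of zinc finger degron-EGFP fusions in mCherry-positive Jurkat cells, FACS-sorted after compound exposure, with degron abundance counted by next-generation sequencing.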

Q: With FNCDICGAWFTQKGNLLRHIKL [46F_47N_49D_50I_52G_53A_54W_55F_67L_, Q9UKT9] as the sequence, how does the “log2 fold change of degron read counts” value [1] read?
A: -1.24

Q: And the “log2 fold change of degron read counts” value [2]?
A: -2.06

Q: What about the “log2 fold change of degron read counts” value [3] of the same sequence?
A: -2.22

Q: And the “log2 fold change of degron read counts” value (compound: thalidomide)?
A: -2.05

Q: What does the source list for FTCPVCGASFTQKGNLLRHIKL [46F_47T_49P_50V_52G_53A_54S_55F_67L_, Q9UKT9]?
A: log2 fold change of degron read counts [1]: 1.45; log2 fold change of degron read counts [2]: 2.72; log2 fold change of degron read counts [3]: 2.67; log2 fold change of degron read counts (compound: thalidomide): 2.79

Q: How did the “log2 fold change of degron read counts” value [1] turn out when FDCPVCGASFTQKGNLLRHIKL [46F_47D_49P_50V_52G_53A_54S_55F_67L_, Q9UKT9] was run?
A: 2.73

Q: And the “log2 fold change of degron read counts” value [2]?
A: 0.654

Q: And the “log2 fold change of degron read counts” value [3]?
A: 1.35

Q: And the “log2 fold change of degron read counts” value (compound: thalidomide)?
A: 1.92

Q: For FSCPVCGASFTQKGNLLRHIKL [46F_47S_49P_50V_52G_53A_54S_55F_67L_, Q9UKT9], which “log2 fold change of degron read counts” value [1] is on record?
A: 3.33

Q: What about the “log2 fold change of degron read counts” value [2] of the same sequence?
A: 2.24

Q: And the “log2 fold change of degron read counts” value [3]?
A: 2.42

Q: And the “log2 fold change of degron read counts” value (compound: thalidomide)?
A: 1.71

Q: Which “log2 fold change of degron read counts” value [1] does the source give for FNCPVCGASFTQKGNLLRHIKL [46F_47N_49P_50V_52G_53A_54S_55F_67L_, Q9UKT9] here?
A: 2.78

Q: What about the “log2 fold change of degron read counts” value [2] of the same sequence?
A: 1.17

Q: What about the “log2 fold change of degron read counts” value [3] of the same sequence?
A: 1.06

Q: And the “log2 fold change of degron read counts” value (compound: thalidomide)?
A: 0.433

Q: What does the source list for FACPVCGASFTQKGNLLRHIKL [46F_47A_49P_50V_52G_53A_54S_55F_67L_, Q9UKT9]?
A: log2 fold change of degron read counts [1]: 3.54; log2 fold change of degron read counts [2]: 2.15; log2 fold change of degron read counts [3]: 1.39; log2 fold change of degron read counts (compound: thalidomide): 1.39

Q: What does the source list for FFCPVCGASFTQKGNLLRHIKL [46F_47F_49P_50V_52G_53A_54S_55F_67L_, Q9UKT9]?
A: log2 fold change of degron read counts [1]: 3.04; log2 fold change of degron read counts [2]: 3.18; log2 fold change of degron read counts [3]: 2.27; log2 fold change of degron read counts (compound: thalidomide): 1.42

Q: FQCPVCGASFTQKGNLLRHIKL [46F_47Q_49P_50V_52G_53A_54S_55F_67L_, Q9UKT9] was tested. Which “log2 fold change of degron read counts” value [1] did it give?
A: 2.35

Q: What about the “log2 fold change of degron read counts” value [2] of the same sequence?
A: 2.72

Q: And the “log2 fold change of degron read counts” value [3]?
A: 2.38

Q: What about the “log2 fold change of degron read counts” value (compound: thalidomide) of the same sequence?
A: 3.6

Q: How did the “log2 fold change of degron read counts” value [1] turn out when FKCPVCGASFTQKGNLLRHIKL [46F_47K_49P_50V_52G_53A_54S_55F_67L_, Q9UKT9] was run?
A: 1.07

Q: And the “log2 fold change of degron read counts” value [2]?
A: -1.4

Q: What about the “log2 fold change of degron read counts” value [3] of the same sequence?
A: -1.51

Q: And the “log2 fold change of degron read counts” value (compound: thalidomide)?
A: 0.152

Q: With FGCPVCGASFTQKGNLLRHIKL [46F_47G_49P_50V_52G_53A_54S_55F_67L_, Q9UKT9] as the sequence, how does the “log2 fold change of degron read counts” value [1] read?
A: 3.39

Q: What about the “log2 fold change of degron read counts” value [2] of the same sequence?
A: 2.36

Q: What about the “log2 fold change of degron read counts” value [3] of the same sequence?
A: 2.57

Q: What about the “log2 fold change of degron read counts” value (compound: thalidomide) of the same sequence?
A: 1.08

Q: How did the “log2 fold change of degron read counts” value [1] turn out when FECPVCGASFTQKGNLLRHIKL [46F_47E_49P_50V_52G_53A_54S_55F_67L_, Q9UKT9] was run?
A: 1.95

Q: What about the “log2 fold change of degron read counts” value [2] of the same sequence?
A: -0.732

Q: And the “log2 fold change of degron read counts” value [3]?
A: 2.2

Q: And the “log2 fold change of degron read counts” value (compound: thalidomide)?
A: 2.9

Q: For FVCPVCGASFTQKGNLLRHIKL [46F_47V_49P_50V_52G_53A_54S_55F_67L_, Q9UKT9], which “log2 fold change of degron read counts” value [1] is on record?
A: 0.217

Q: What about the “log2 fold change of degron read counts” value [2] of the same sequence?
A: 2.83

Q: What about the “log2 fold change of degron read counts” value [3] of the same sequence?
A: 2.01

Q: And the “log2 fold change of degron read counts” value (compound: thalidomide)?
A: 2.79

Q: With FMCPVCGASFTQKGNLLRHIKL [46F_47M_49P_50V_52G_53A_54S_55F_67L_, Q9UKT9] as the sequence, how does the “log2 fold change of degron read counts” value [1] read?
A: 1.06

Q: And the “log2 fold change of degron read counts” value [2]?
A: 2.04

Q: What about the “log2 fold change of degron read counts” value [3] of the same sequence?
A: 2.75

Q: And the “log2 fold change of degron read counts” value (compound: thalidomide)?
A: 2.02

Q: What does the source list for FSCNICGATFTQKGNLLRHIKL [46F_47S_49N_50I_52G_53A_54T_55F_67L_, Q9UKT9]?
A: log2 fold change of degron read counts [1]: 0.862; log2 fold change of degron read counts [2]: 1.72; log2 fold change of degron read counts [3]: 1.81; log2 fold change of degron read counts (compound: thalidomide): 0.773

Q: Which “log2 fold change of degron read counts” value [1] does the source give for FRCSVCGHPFTQKGNLLRHIKL [46F_47R_49S_50V_52G_53H_54P_55F_67L_, Q9UKT9] here?
A: -1.61

Q: What about the “log2 fold change of degron read counts” value [2] of the same sequence?
A: 0.0411

Q: And the “log2 fold change of degron read counts” value [3]?
A: -0.252

Q: And the “log2 fold change of degron read counts” value (compound: thalidomide)?
A: -0.256

Q: LDCNQCGFVCTQKGNLLRHIKL [46L_47D_49N_50Q_52G_53F_54V_55C_67L_, Q9UKT9] was tested. Which “log2 fold change of degron read counts” value [1] did it give?
A: -1.84

Q: And the “log2 fold change of degron read counts” value [2]?
A: -2.2

Q: What about the “log2 fold change of degron read counts” value [3] of the same sequence?
A: -2.2

Q: What about the “log2 fold change of degron read counts” value (compound: thalidomide) of the same sequence?
A: -1.82

Q: For FDCNVCGASFTQKGNLLRHIKL [46F_47D_49N_50V_52G_53A_54S_55F_67L_, Q9UKT9], which “log2 fold change of degron read counts” value [1] is on record?
A: -0.855

Q: And the “log2 fold change of degron read counts” value [2]?
A: -1.38

Q: What about the “log2 fold change of degron read counts” value [3] of the same sequence?
A: -1.21

Q: What about the “log2 fold change of degron read counts” value (compound: thalidomide) of the same sequence?
A: -0.475

Q: Which “log2 fold change of degron read counts” value [1] does the source give for FDCEICGRTFTQKGNLLRHIKL [46F_47D_49E_50I_52G_53R_54T_55F_67L_, Q9UKT9] here?
A: -2.33

Q: What about the “log2 fold change of degron read counts” value [2] of the same sequence?
A: -3.04

Q: What about the “log2 fold change of degron read counts” value [3] of the same sequence?
A: -1.56

Q: And the “log2 fold change of degron read counts” value (compound: thalidomide)?
A: -1.64
